Source: PubChem BioAssay (NCI)
“And” between values parts separate entries of the source, which are not always exact repeats. Equal values may be shown once. This is part of a sample that, as a whole, favours compounds with a hit. Of some 83,000 tested, about 20% had one in any assay.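 Negative percent growth values reflect cell death: -40 means 40% of the cells present at the start died, and -100 means all died.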 The source made the active and inactive calls. The calls were made as follows: active = growth percent below 10; inactive = the rest.

Tests used:
Assay in all cases: NCI-60 one-dose screen, 48 h (100 = growth as untreated, 0 = no growth, -100 = all killed)
[1] = tested on: NCI-H23 lung; settings: 10 µM unless noted
[2] = tested on: NCI-H226 lung; settings: 10 µM unless noted
[3] = tested on: NCI-H322M lung; settings: 10 µM unless noted
[4] = tested on: HOP-62 NSCLC; settings: 10 µM unless noted
[5] = tested on: NCI-H460 lung; settings: 10 µM unless noted
[6] = tested on: HOP-92 NSCLC; settings: 10 µM
[7] = tested on: NCI-H522 lung; settings: 10 µM
[8] = tested on: A549/ATCC NSCLC; settings: 10 µM unless noted
[9] = tested on: 786-0 renal; settings: 10 µM unless noted
[10] = tested on: COLO 205 colon; settings: 10 µM unless noted
[11] = tested on: DU-145 prostate; settings: 10 µM unless noted
[12] = tested on: K-562 leukemia; settings: 10 µM unless noted
[13] = tested on: MALME-3M melanoma; settings: 10 µM unless noted
[14] = tested on: MDA-MB-231 breast; settings: 10 µM unless noted
[15] = tested on: RXF 393 renal; settings: 10 µM unless noted
[16] = tested on: SF-268 CNS; settings: 10 µM unless noted
[17] = tested on: SF-295 CNS; settings: 10 µM unless noted
[18] = tested on: SF-539 CNS; settings: 10 µM unless noted
[19] = tested on: UACC-257 melanoma; settings: 10 µM unless noted
[20] = tested on: M14 melanoma; settings: 10 µM unless noted

Compound | growth [1] | growth [2] | growth [3] | growth [4] | growth [5] | growth [6] | growth [7] | growth [8] | growth [9] | growth [10] | growth [11] | growth [12] | growth [13] | growth [14] | growth [15] | growth [16] | growth [17] | growth [18] | growth [19] | growth [20]
NC(Cc1c[nH]c2ccccc12)C(=O)O (stereo not given) | 106% (inactive) and 108% (inactive) | 90.6% (inactive) and 103% (inactive) | 98.8% (inactive) and 111% (inactive) | 64.3% (inactive) and 96.3% (inactive) | 105% (inactive) and 101% (inactive) | 75.5% (inactive) | 86% (inactive) and 93.1% (inactive) | 113% (inactive) and 97.8% (inactive) | 69.5% (inactive) and 99.7% (inactive) | 117% (inactive) and 103% (inactive) | 103% (inactive) and 113% (inactive) | 136% (inactive) and 101% (inactive) | 118% (inactive) and 96.3% (inactive) | 104% (inactive) and 97.1% (inactive) | 91.4% (inactive) and 103% (inactive) | 105% (inactive) and 101% (inactive) | 99.4% (inactive) and 102% (inactive) | 93.8% (inactive) and 96.8% (inactive) | 66.9% (inactive) and 94% (inactive) | 93.2% (inactive) and 98.4% (inactive)
O=C(Cc1ccccc1)c1ccc(O)c(Cl)c1 | 24% (inactive) | 83.7% (inactive) | 80% (inactive) | 70.4% (inactive) | 32.3% (inactive) | 57.6% (inactive) | 10.3% (inactive) | 96.4% (inactive) | 26.8% (inactive) | 55.4% (inactive) | 18.5% (inactive) | 21.4% (inactive) | 50.2% (inactive) | 49.8% (inactive) | 41.7% (inactive) | 41.7% (inactive) | 47.8% (inactive) | 32.9% (inactive) | 66.7% (inactive) | 30.1% (inactive)
CCN(CCNS(C)(=O)=O)c1ccc(N)c(C)c1 | 99.2% (inactive) and 85.9% (inactive) | 92.9% (inactive) and 82.7% (inactive) | 95.1% (inactive) and 120% (inactive) | 106% (inactive) and 111% (inactive) | 107% (inactive) and 99.7% (inactive) | 84.4% (inactive) | -70.5% (active) | 109% (inactive) | 89% (inactive) and 95.7% (inactive) | 69.6% (inactive) and 107% (inactive) | 70.4% (inactive) and 123% (inactive) | 27.9% (inactive) and 95.5% (inactive) | 93.6% (inactive) and 119% (inactive) | 109% (inactive) and 97.4% (inactive) | 72.4% (inactive) and 78.3% (inactive) | 93.3% (inactive) and 94.9% (inactive) | 103% (inactive) and 116% (inactive) | 113% (inactive) and 105% (inactive) | 89.7% (inactive) | 108% (inactive) and 98.6% (inactive)
O=C1CSC2=NCCN12 | 87.7% (inactive) and 90% (inactive) | 102% (inactive) and 85.5% (inactive) | 102% (inactive) and 94.5% (inactive) | 90.9% (inactive) and 95.9% (inactive) | 96.3% (inactive) and 99.3% (inactive) | 112% (inactive) and -2.23% (active) | 59.3% (inactive) and 99.1% (inactive) | 92.9% (inactive) and 113% (inactive) | 80.7% (inactive) and 61.7% (inactive) | 104% (inactive) and 127% (inactive) | 111% (inactive) and 107% (inactive) | 74.2% (inactive) and 76.4% (inactive) | 91.7% (inactive) and 120% (inactive) | 104% (inactive) and 103% (inactive) | 81.5% (inactive) and 98.4% (inactive) | 97.4% (inactive) and 96.9% (inactive) | 102% (inactive) and 81% (inactive) | 94.3% (inactive) and 91.7% (inactive) | 71.9% (inactive) and 103% (inactive) | 90.1% (inactive) and 91.6% (inactive)
N#CC(C#N)N=Nc1ccc(Cl)cc1 | 36.5% (inactive) | 75.1% (inactive) | 93.2% (inactive) | 84.9% (inactive) | 91% (inactive) | -15.1% (active) | -12.4% (active) | 105% (inactive) | 59% (inactive) | -33.9% (active) | 68.2% (inactive) | 10.2% (inactive) | 15.6% (inactive) | 47.2% (inactive) | 61.4% (inactive) | 84.9% (inactive) | 94.7% (inactive) | 53.1% (inactive) | 20.8% (inactive) | 60.1% (inactive)
